Test results published in PubChem BioAssay (EPA / NIEHS).
Calls of active or inactive are those of the source. How the source made its calls: active means hit-call score of the fitted dose curve at least 0.9, where 1 is the maximum; inactive means score below 0.9.

Key:
[1] = molecular target: Transcriptional activator Myb (Homo sapiens) (UniProt P10242); assay: ATG_Myb_CIS: Attagene CIS-FACTORIAL HepG2 Assay for human Myeloblastosis (Myb) Proto-Oncogene Transcription Factor (AID 2282986); conditions: HepG2 Attagene CIS-FACTORIAL Myb reporter transcription; actives raise or lower the signal
Chain of Transcriptional activator Myb (Homo sapiens) (P10242 whole entry, looked up): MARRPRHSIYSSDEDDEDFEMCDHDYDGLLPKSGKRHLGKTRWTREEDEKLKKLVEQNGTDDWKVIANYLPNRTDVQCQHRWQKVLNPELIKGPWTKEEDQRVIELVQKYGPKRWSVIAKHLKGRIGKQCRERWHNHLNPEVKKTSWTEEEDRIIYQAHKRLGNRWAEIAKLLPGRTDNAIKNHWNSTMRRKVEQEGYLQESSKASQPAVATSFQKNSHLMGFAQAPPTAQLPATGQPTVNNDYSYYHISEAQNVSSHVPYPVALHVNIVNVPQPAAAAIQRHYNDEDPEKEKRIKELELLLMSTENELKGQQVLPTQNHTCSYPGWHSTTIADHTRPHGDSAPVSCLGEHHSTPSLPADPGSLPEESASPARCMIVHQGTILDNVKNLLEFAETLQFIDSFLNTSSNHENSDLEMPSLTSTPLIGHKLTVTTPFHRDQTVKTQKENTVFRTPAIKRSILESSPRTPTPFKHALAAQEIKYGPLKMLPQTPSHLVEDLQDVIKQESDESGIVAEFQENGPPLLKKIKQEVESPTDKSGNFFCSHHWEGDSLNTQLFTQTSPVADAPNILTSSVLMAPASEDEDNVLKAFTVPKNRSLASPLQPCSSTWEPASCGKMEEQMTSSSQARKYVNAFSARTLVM
Outline: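 Steps: transfect HepG2 with cis-regulated reporter units; dose with chemical for 24 h; isolate RNA, reverse-transcribe, PCR-amplify and FAM-label reporter sequences; digest with HpaI; resolve by capillary electrophoresis. Activity fitted in both directions relative to DMSO.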

[2] = molecular target: Nuclear respiratory factor 1 (Homo sapiens) (UniProt Q16656); assay: ATG_NRF1_CIS: Attagene CIS-FACTORIAL HepG2 Assay for human Nuclear Respiratory Factor 1 (NRF1) Orphan Gene (AID 2282987); conditions: HepG2 NRF1 cis-element reporter, Attagene multiplex; actives raise or lower the signal
Chain of Nuclear respiratory factor 1 (Homo sapiens) (Q16656 whole entry, looked up, the tested form may be a part): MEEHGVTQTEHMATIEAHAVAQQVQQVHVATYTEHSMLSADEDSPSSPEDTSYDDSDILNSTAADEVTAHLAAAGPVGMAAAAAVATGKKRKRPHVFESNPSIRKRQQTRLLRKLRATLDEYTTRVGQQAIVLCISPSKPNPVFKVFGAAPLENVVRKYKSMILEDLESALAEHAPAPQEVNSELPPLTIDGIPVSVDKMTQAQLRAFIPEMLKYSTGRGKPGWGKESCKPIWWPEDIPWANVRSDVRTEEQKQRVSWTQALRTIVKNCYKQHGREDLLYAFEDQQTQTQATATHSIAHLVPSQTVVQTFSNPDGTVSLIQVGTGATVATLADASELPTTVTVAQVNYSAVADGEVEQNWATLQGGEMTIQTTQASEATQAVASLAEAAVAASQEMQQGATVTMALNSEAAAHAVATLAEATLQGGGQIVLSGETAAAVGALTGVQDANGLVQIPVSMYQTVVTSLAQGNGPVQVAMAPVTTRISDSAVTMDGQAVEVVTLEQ
Outline: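 Fluorescence intensity of labelled reporter cDNA fragments, resolved by capillary electrophoresis, served as readout for NRF1 cis-element activity. Transiently transfected HepG2 cells were dosed for 24 hours; activity in either direction was fitted against DMSO negative control.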

[3] = ATG_NFI_CIS: Attagene CIS-FACTORIAL HepG2 Assay for human Nuclear Factor I (NFI) (AID 2282989); conditions: HepG2 cis-regulatory reporter, NFI response element transcription; actives raise or lower the signal
Outline: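 Transient MRTU transfection of HepG2 → 24 h chemical dosing → total RNA, oligo(dT) RT → PCR, 6-FAM primer extension, HpaI cut → capillary electrophoresis. Endpoint fitted bidirectionally relative to DMSO.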

[4] = molecular target: Myc proto-oncogene protein (Homo sapiens) (UniProt P01106); assay: ATG_Myc_CIS: Attagene CIS-FACTORIAL HepG2 Assay for human Myelocytomatosis (Myc) Proto-Oncogene Transcription Factor (AID 2282990); conditions: HepG2, Attagene cis-reporter transcription factor activity; actives raise or lower the signal
Chain of Myc proto-oncogene protein (Homo sapiens) (P01106 whole entry, looked up): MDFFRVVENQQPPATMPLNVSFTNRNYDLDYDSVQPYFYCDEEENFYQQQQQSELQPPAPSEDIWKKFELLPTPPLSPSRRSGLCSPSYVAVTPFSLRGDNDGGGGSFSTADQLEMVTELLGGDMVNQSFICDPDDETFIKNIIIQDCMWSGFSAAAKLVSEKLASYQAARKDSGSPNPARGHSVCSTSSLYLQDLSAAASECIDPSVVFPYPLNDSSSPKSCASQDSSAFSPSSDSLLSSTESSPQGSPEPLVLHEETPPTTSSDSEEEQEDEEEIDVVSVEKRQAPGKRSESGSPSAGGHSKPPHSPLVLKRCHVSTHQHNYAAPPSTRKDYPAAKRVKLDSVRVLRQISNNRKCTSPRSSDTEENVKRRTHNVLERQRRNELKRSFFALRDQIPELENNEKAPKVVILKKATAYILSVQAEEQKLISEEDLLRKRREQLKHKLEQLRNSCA
Outline: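 DMSO-normalised, bidirectionally fitted reporter mRNA signal. HepG2 cells transfected with cis reporter constructs, treated 24 h; transcripts detected by RT-PCR, 6-FAM primer extension and CE.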

[5] = ATG_NRF2_ARE_CIS: Attagene CIS-FACTORIAL HepG2 Assay for human Nuclear Factor Erythroid 2 Related Factor 2 (NFR2) response to Antioxidant Response Elements (ARE) (AID 2282992); conditions: HepG2 Attagene ARE/NRF2 reporter, transcription factor activity; actives raise or lower the signal;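 on AC50: reporter mRNA level measured by RT-PCR and capillary electrophoresis fluorescence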
Outline: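 Cis-factorial assay: transfected HepG2 reporter library, 24 h dosing, mRNA readout via RT-PCR/CE; DMSO-referenced bidirectional analysis.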

[6] = BSK_3C_TissueFactor: BioMAP Diversity Plus: 3C Assay for Tissue Factor Biomarker Activity (AID 2282997); conditions: BioMAP 3C HUVEC, tissue factor biomarker readout; actives raise or lower the signal
Outline: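 ELISA read-out of Tissue Factor levels on human umbilical vein endothelium collected 24 h after chemical dosing. Gain or loss of signal was fitted relative to DMSO.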

[7] = BSK_3C_uPAR: BioMAP Diversity Plus: 3C Assay for Urokinase-type plasminogen activator receptor (uPAR) Biomarker Activity (AID 2282998); conditions: BioMAP 3C HUVEC, uPAR biomarker ELISA; actives raise or lower the signal
Outline: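 ELISA readout of uPAR on human vascular endothelium (umbilical vein primary cells), taken 24 h after chemical dosing. Increases and decreases are both fitted relative to DMSO vehicle.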

[8] = molecular target: Cellular tumor antigen p53 (Homo sapiens) (UniProt P04637); assay: ATG_p53_CIS: Attagene CIS-FACTORIAL HepG2 Assay for human p53 Transcription Factor (AID 2282994); conditions: HepG2 p53 cis-element reporter, Attagene mRNA; actives raise or lower the signal
Chain of Cellular tumor antigen p53 (Homo sapiens) (P04637 whole entry, looked up): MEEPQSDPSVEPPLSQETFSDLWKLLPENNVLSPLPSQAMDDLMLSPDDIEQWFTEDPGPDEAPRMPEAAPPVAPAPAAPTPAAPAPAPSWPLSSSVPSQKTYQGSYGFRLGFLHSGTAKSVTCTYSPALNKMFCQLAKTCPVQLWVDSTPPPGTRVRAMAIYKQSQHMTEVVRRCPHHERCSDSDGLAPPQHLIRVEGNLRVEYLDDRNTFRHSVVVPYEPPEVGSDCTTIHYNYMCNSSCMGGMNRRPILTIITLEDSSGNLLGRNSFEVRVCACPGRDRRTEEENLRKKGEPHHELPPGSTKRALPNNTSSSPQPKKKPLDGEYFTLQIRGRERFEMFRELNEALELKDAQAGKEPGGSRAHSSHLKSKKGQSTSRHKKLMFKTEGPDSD
Outline: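 Using HepG2 hepatoma cells carrying cis-acting multiplexed reporters, mRNA induction is detected after a 24 h exposure. Gain- and loss-of-signal responses are fitted relative to DMSO-treated cells.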

[9] = ATG_NF_kB_CIS: Attagene CIS-FACTORIAL HepG2 Assay for human Nuclear Factor Kappa B (NF-kB) (AID 2282991); conditions: HepG2 Attagene cis-factorial NF-kB reporter mRNA; actives raise or lower the signal
Outline: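 Endogenous transcription factor activity in HepG2 was captured via cis-regulated reporter constructs; after 24 h dosing, reporter mRNA was reverse-transcribed, amplified, fluorescently labelled and sized by capillary electrophoresis, with activity fitted bidirectionally relative to DMSO.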

[10] = ATG_Oct_MLP_CIS: Attagene CIS-FACTORIAL HepG2 Assay for human Octamer-Binding Transcription Factor (Oct) (AID 2282993); conditions: HepG2 Attagene cis-factorial Oct reporter, mRNA; actives raise or lower the signal
Outline: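 Transient MRTU transfection of HepG2 → 24 h compound treatment → RNA isolation, reverse transcription, PCR → 6-FAM primer extension, HpaI digest → capillary electrophoresis. Activity fitted both directions against DMSO.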

Measured: AC50

CCCCc1ccccc1
not listed: [8] | [9] | [10]
inactive: all other assays above

Nc1ccc(Sc2ccc(N)cc2)cc1
active: [5] 50.4 µM
inactive: [1] | [2] | [3] | [4]

Nc1ccc(Cl)cc1
not listed: [9] | [10]
inactive: all other assays above

CCC(C)(C)c1ccc(O)cc1
active: [1] 46.1 µM | [5] 33.4 µM
not listed: [10]
inactive: all other assays above

Cc1ccc2c(c1N)C(=O)c1ccccc1C2=O
active: [9] 25.4 µM | [5] 42.4 µM | [6] 20 µM | [7] 3.89 µM
not listed: [10]
inactive: all other assays above

NC(=O)C(F)(F)C(F)(F)F
not listed: [10]
inactive: all other assays above

Nc1ccc2ccccc2c1
not listed: [9] | [10]
inactive: all other assays above

CCCCC(CC)COP(=O)(Oc1ccccc1)Oc1ccccc1 (configuration not stated)
active: [1] 143 µM | [2] 173 µM | [3] 158 µM | [4] 143 µM | [9] 159 µM | [5] 12.2 µM | [6] 9.63 µM | [7] 12.1 µM

CC(C)(C)c1ccc(O)cc1
inactive: [1] | [4] | [6] | [7]
active: [8] 170 µM

ClC(Cl)c1ccccc1
not listed: [8] | [10]
inactive: all other assays above

CSC(C)(C)C=NO
not listed: [8] | [9]
inactive: all other assays above

CCOC(=O)c1ccccc1N
inactive: [1] | [2] | [3] | [4] | [5] | [10]

O=C(O)CF
inactive: [1] | [2] | [3] | [4] | [5] | [10]

O=C(O)C(F)(F)OC(F)(F)C(F)(F)OC(F)(F)C(=O)O
not listed: [10]
inactive: all other assays above

Cc1ccc([N+](=O)[O-])cc1C
not listed: [8] | [10]
inactive: all other assays above

CCOP(=O)(O)C(N)=O
inactive: [1] | [2] | [3] | [4] | [5] | [10]

CCNc1nc(Cl)nc(NC(C)(C)C)n1
not listed: [8] | [10]
inactive: all other assays above

O=C(O)C(F)(F)OC(F)(F)C(F)(F)OC(F)(F)F
not listed: [10]
inactive: all other assays above

COCCOCCO
not listed: [8] | [10]
inactive: all other assays above

Cc1ccc(O)cc1C
inactive: [1] | [4] | [10] | [8] | [6] | [7]

CC(Cl)(Cl)C(=O)O
not listed: [8] | [9]
inactive: all other assays above

CCOP(=S)(NC(C)C)Oc1ccccc1C(=O)OC(C)C (configuration not stated)
not listed: [9]
inactive: all other assays above
